Drawing on PubChem BioAssay AID2158 (National Center for Advancing Translational Sciences (NCATS), 2009), this text covers Potency and activity change, negative = inhibition for 14 molecules.

Each structure is given as a SMILES string. Inconclusive results are not listed. Unmarked numbers belong to inactive results. Active and inactive are the calls of the source. Calls come from the whole dose curve; as a rule, active = well fitted inhibition curve with a large enough effect; inconclusive = small, poorly fitted or top-dose-only effect; inactive = no such curve, though single readings can be large or run the other way.
Potency is the fitted concentration of half-maximal effect.

Sequence of Cruzipain (Trypanosoma cruzi) (P25779 123-467 limits assumed): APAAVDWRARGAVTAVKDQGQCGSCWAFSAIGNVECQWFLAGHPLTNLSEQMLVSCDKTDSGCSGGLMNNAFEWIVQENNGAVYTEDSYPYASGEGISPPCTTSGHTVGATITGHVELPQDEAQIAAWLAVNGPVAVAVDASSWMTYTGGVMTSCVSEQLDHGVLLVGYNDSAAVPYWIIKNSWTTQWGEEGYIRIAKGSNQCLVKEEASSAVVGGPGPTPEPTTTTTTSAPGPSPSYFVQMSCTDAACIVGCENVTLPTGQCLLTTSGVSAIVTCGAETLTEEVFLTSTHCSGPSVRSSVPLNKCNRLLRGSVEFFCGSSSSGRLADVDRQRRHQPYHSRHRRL

The test has as its target Cruzipain (Trypanosoma cruzi) (UniProt P25779). Nature of the test: Confirmation qHTS Assay for Inhibitors of Cruzain.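 For activity change, negative = inhibition: plate controls were uninhibited enzyme control for no effect and buffer wells lacking enzyme for full effect.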 Note: nearly all actives have a fitted effect of over 40% in size. To be noted: purified cruzain, Z-FR-AMC fluorescence, 0.01% Triton. A digest of the protocol: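 Purified cruzain, 1.5 nM, pre-incubated 15 min at room temperature with compound in 100 mM sodium acetate pH 5.5, 5 mM DTT, 0.01% Triton X-100. Then 2 uM Z-FR-AMC added; AMC fluorescence (ex 360/em 450 nm) increase over 60 s gave reaction progress.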
A general note: Quantitative high-throughput screening tests each substance at several concentrations.
Regarding `N#Cc1nc(NC2CCCC2)c2ncn(-c3cc(F)cc(F)c3)c2n1`, the Potency is 0.316 µM (active). For `CCOc1ccc(CN2C(=O)c3ccccc3Sc3ccc(C(=O)NCc4ccc(C)cc4)cc32)cc1`, the activity change, negative = inhibition is 0.925%. Take `Cc1cccc(C(=O)NCC(=O)OCC(=O)c2ccc3ccccc3c2)c1`: the Potency is 12.6 µM (active). With `Cc1ccccc1OCC(=O)NCC(=O)OCC(=O)c1ccc([N+](=O)[O-])cc1`, the Potency was 35.5 µM (active). Take `O=C(CCN1C(=O)/C(=C/C=C/c2ccccc2)SC1=S)Nc1nccs1`: the activity change, negative = inhibition was 1.52%. In the case of `COc1ccccc1C(=O)NCC(=O)OCC(=O)c1cccc2ccccc12`, the Potency is 31.6 µM (active). For `O=C(CNC(=O)C1CCCCC1)OCC(=O)c1ccc(-c2ccccc2)cc1`, the Potency is 1.58 µM (active). As for `COc1ccc(NC(=O)C(OC(=O)CNC(=O)c2ccccc2)c2ccccc2)cc1F` (centres undefined), the Potency is 11.2 µM (active). With `COc1ccc(NS(=O)(=O)c2cc(NC(=O)/C=C/c3ccccc3OC)ccc2N2CCCCC2)cc1`, the activity change, negative = inhibition was 2.33%. The same measure, in the same setting: under `CC(C)(C)OC(=O)CC(=O)NNC(=O)c1cc2ccccc2[nH]1` stands -2.89%.

With `COc1cccc2c1[C@@H]1CN(CCCCn3c(=O)[nH]c4c(sc5ncc(-c6ccccc6)nc54)c3=O)C[C@@H]1CO2`, the Potency is 15.8 µM (active). Turning to `NC(=S)N/N=C\c1ccc(-c2cccc(Cl)c2Cl)o1`, the Potency was 1 µM (active). As to `COc1ccc(C(=O)NCC(=O)OCC(=O)c2ccc3ccccc3c2)cc1`, the Potency is 15.8 µM (active).

In the case of `Cc1cccc(Nc2nc(C#N)nc(NC3CCCC3)n2)c1`, the Potency was 0.126 µM (active).
